Yp Topo-I inh: blocks Yersinia pestis topoisomerase I activity | AID 504884 | activity, % at 10 µM | Y. pestis Topo-I cleavage product accumulation, plate reader | 360,000 compounds, 0.064% hits; in the data active = activity above about 50%, passing the limit was not always enough
SSB-PriA inh: K. pneumoniae PriA-SSBct interaction inhibition; AlphaScreen SSBct-PriA binding, biotinylated peptide; inhibition, % at 33 µM; 430,000 compounds, 0.6% hits; AID 1272365; in the data active = inhibition mostly above about 37%, no sharp cut-off; inactive = mostly below about 20%;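 also: plate controls were negative control peptide for no effect and reference peptide for full effect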
PrPC surface inh: inhibitors of human cell surface prion protein PrPC. P04156. TR-FRET read-out. inhibition, % at 13.8 µM. 370,000 compounds, 0.43% hits. AID 720596; in the data active = inhibition above about 24%; also: 0% = median of the test wells and 100% = reference compound wells
PfHsp40 rescue: rescue of PfHsp40-mediated yeast toxicity; S. cerevisiae expressing PfHsp40, growth rescue, ATP luminescence; 340,000 compounds, 0.68% hits; growth rescue, % at 12.5 µM; AID 504582; in the data active = growth rescue above about 28%, passing the limit was not always enough;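 also: yeast W303a lacking pdr1 and pdr3 grown in galactose medium; growth measured after three days at 30 °C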
BJeLR lethal: BJeLR cell viability loss; BJeLR (HRASV12) viability, CellTiter-Glo ATP luminescence, 48 h; inhibition, % (test concentration not listed); 300,000 compounds, 0.17% hits; AID 1554; in the data active = inhibition above about 50%
PrP UTR inh: inhibition of PrP 5' UTR reporter expression | cell-based PrP 5' UTR mRNA reporter, plate reader | inhibition, % (no concentration beside the values) | 340,000 compounds, 0.35% hits | AID 488862; in the data active = inhibition above about 52%; also: 0 = median of the neutral control wells
PrPC TRFRET cf: cell surface PrPC inhibition, TR-FRET confirmation. 1,500 compounds, 65% hits. cell surface PrPC level. shares compounds with PrPC surface inh. inhibition, % at 13.8 µM. AID 743200; in the data active = inhibition above about 25%
LD9 cytotox: LD9 cell cytotoxicity, PrPc inhibitor counter-screen; 1,500 compounds, 29% hits; AID 743201; LD9 cells cytotoxicity, luminescence viability; inhibition, % at 13.8 µM; shares compounds with PrPC surface inh; in the data active = inhibition above about 9.5%
* = called active by the depositor; · = no result shown. This is a sample that favours compounds with a hit; in the whole collection about 1.7% have one here.

SMILES | Yp Topo-I inh | SSB-PriA inh | PrPC surface inh | PfHsp40 rescue | BJeLR lethal | PrP UTR inh | PrPC TRFRET cf | LD9 cytotox
O=C(NN=Cc1ccc([N+](=O)[O-])s1)c1ccncc1 | · | 4.5 | · | · | · | · | · | ·
Cn1cc(C2NC(=O)c3ccccc3N2)c2ccccc21 (stereo not given) | 1.4 | 5.4 | 24.8* | -0.5 | · | -67.4 | 19.9 | -4.2
Cc1c(Cl)cccc1NC(=O)C(=O)NC[C@@H](c1cn(C)c2ccccc12)N(C)C | · | 10.0 | · | · | · | · | · | ·
NC(=O)c1cccc(-c2cc(Nc3ccc(OC(F)(F)F)cc3)ncn2)c1 | 10.6 | -13.1 | 51.3* | 1.2 | 6.7 | -15.0 | 24.2 | 6.6
Cn1ncc2c(ON=C(N)c3ccc(C(F)(F)F)cc3)ncnc21 | · | 0.3 | · | · | · | · | · | ·
O=C(O)CCCCCCC1C(=O)NC(=O)N1CCC(O)C1CCCCC1 (stereo not given) | -5.4 | -10.8 | 26.6* | -0.3 | 6.6 | -13.7 | 19.4 | -7.8
CCN(CC)C(=S)Nc1cc(C(=O)OC)ccc1C(=O)OC | 1.4 | 0.4 | 25.3* | 0.6 | 1.3 | 3.4 | 4.2 | -6.5
O=C(NCC1CCN(Cc2ccco2)CC1)c1c(F)cccc1Cl | · | -10.0 | · | · | · | · | · | ·
Cc1c(C(=O)Nc2ccncc2)sc2nc(-c3ccc(F)cc3)cn12 | -0.9 | 17.1 | 55.8* | 2.0 | -10.1 | -19.1 | 52.8* | 12.1*
Cc1cnc(NC(=O)CN2CCN(c3ccccn3)CC2)s1 | 8.5 | -4.9 | 37.9* | -0.5 | 6.7 | -12.7 | 30.9* | 11.2*
Oc1ccc(-c2nc(-c3ccc(F)cc3)c(-c3ccncc3)[nH]2)cc1 | -13.7 | 16.5 | -9.9 | -1.1 | · | 13.6 | · | ·
Cc1cccc(NC(=O)Cn2cc(C(=O)C3CC3)c3ccccc32)c1C | -1.6 | -8.8 | 31.3* | -0.6 | -0.9 | 10.5 | 23.3 | 22.0*
O=C(c1nc2ccccc2s1)N1CCCC(Cc2nc(-c3cnccn3)no2)C1 (stereo not given) | · | 2.0 | · | · | · | · | · | ·
CC(C)CC(N)c1csc(Nc2cnccn2)n1 (stereo not given) | 5.9 | · | 31.4* | · | · | · | 25.5* | -5.1
CCCOc1ccc(C2NC(=S)NC(C)=C2C(=O)c2ccccc2)cc1OC (stereo not given) | -0.4 | 6.0 | 49.6* | -0.4 | -1.3 | -10.5 | 53.0* | -6.6
Cc1cccc(-n2ncc3c(NCc4cccs4)ncnc32)c1 | 5.5 | -25.6 | 26.5* | 0.0 | -2.3 | -104.1 | 8.7 | -1.5
C(/C=C/c1ccccc1)=Nn1cnnc1 | · | -8.0 | · | · | · | · | · | ·
O=C(O)c1ccc(/C=N/NC(=O)c2ccc3c(c2)OCCO3)cc1 | -0.5 | · | 5.1 | 0.2 | 0.2 | -1.8 | · | ·
O=C(NC(=S)NCCO)c1sc2ccccc2c1Cl | 0.8 | -0.6 | 77.5* | 0.5 | 2.6 | -50.6 | 79.8* | -4.0
Cc1cc(N2CCCC2=O)cc(C)c1S(=O)(=O)NCCOc1ccc(C(C)(C)C)cc1 | 36.3 | -1.5 | 32.0* | 11.6 | -2.5 | -3.0 | 29.3* | 8.3
CCOC(=O)CSc1nnc(CNC(=O)c2ccc(OC)cc2)n1Cc1ccccc1 | 5.3 | 3.5 | 5.1 | -1.4 | · | -22.0 | · | ·
O=C(Nc1ccc2c(c1)OCCO2)c1cccc(Cl)c1 | -11.2 | -6.7 | 0.3 | 5.1 | -11.4 | -76.3 | · | ·
CCSc1ccccc1C(=O)N1CCCC(Cc2nc(-c3ccccc3C)no2)C1 (stereo not given) | · | -5.0 | · | · | · | · | · | ·
COc1cccc(NC=C2C(=O)OC(C)(C)OC2=O)c1 | -3.6 | -10.4 | 8.6 | -0.5 | 1.0 | -23.3 | · | ·
O=C(CCCN1C(=O)c2cccc3cccc(c23)C1=O)NCc1cccnc1 | 8.7 | -5.6 | -37.7 | 1.9 | -13.7 | -26.8 | · | ·
SMILES | Yp Topo-I inh | SSB-PriA inh | PrPC surface inh | PfHsp40 rescue | BJeLR lethal | PrP UTR inh | PrPC TRFRET cf | LD9 cytotox
CN1C(=O)c2ccc(NC(=O)c3ccc(S(C)(=O)=O)cc3)cc2C1=O | · | -5.0 | · | · | · | · | · | ·
Cc1csc(NC(=O)c2cccn2C)n1 | 0.7 | 8.5 | 4.7 | -1.8 | 17.3 | -80.6 | · | ·
CCC(C)C(=O)Nc1cc(C(=O)OC)ccc1C(=O)OC (stereo not given) | -6.5 | -3.9 | · | -1.1 | 1.4 | -18.3 | · | ·
CC(=O)O[C@@H]1/C=C/[C@](C)(O)C[C@@H](C)C/C=C/[C@H]2[C@H](O)C(C)=C(C)[C@H]3[C@H](Cc4ccccc4)NC(=O)[C@@]123 | · | · | · | · | 3.1 | · | · | ·
O=[N+]([O-])c1ccc(Cl)c2ncccc12 | · | 52.8 | · | · | · | · | · | ·
CCC(=O)N1CCCc2ccc(NS(=O)(=O)c3ccc(-c4ccccc4)cc3)cc21 | · | 2.0 | · | · | · | · | · | ·
Cc1ccccc1-c1noc(-c2cccn(CC(=O)N3CCN(c4ccccc4F)CC3)c2=O)n1 | · | -19.0 | · | · | · | · | · | ·
Cc1cc(C)c(S(=O)(=O)NCc2cccnc2)c(C)c1 | -3.7 | -7.8 | 45.6* | 0.5 | 0.9 | 1.9 | 35.5* | -5.4
N#Cc1cccc(NC(=O)c2cc(C3CCCCN3S(=O)(=O)c3ccccc3)on2)c1 (stereo not given) | -6.4 | · | 26.3* | · | · | · | 17.2 | -1.8
COc1ccc(C(N)c2csc(Nc3ncccn3)n2)cc1 (stereo not given) | 7.7 | · | 36.2* | · | · | · | 17.8 | -5.8
O=C(Nc1ccc2nc3n(c(=O)c2c1)CCCCC3)c1c(F)ccc([N+](=O)[O-])c1F | 4.8 | 7.3 | 26.1* | 1.3 | 75.4* | -11.0 | 28.2* | 95.8*
CNC(=O)c1nnsc1S(=O)(=O)c1ccc(Cl)cc1 | 6.6 | -13.3 | 24.7* | 209.1* | 12.9 | -2.2 | -3.6 | 79.5*
